CHT inh – inhibitors of human choline transporter CHT; 310,000 tested, 0.86% active; High affinity choline transporter 1 (Homo sapiens), Q9GZV3; CHT-expressing cells, membrane potential dye, choline response; active compounds read low; B-score at 10 µM;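 active = B-score over 3 SD under the library average, and starting fluorescence ratio not unusually high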;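 note: choline stimulus applied at its EC90 after an EC20 pre-addition; B-score computed on integrated fluorescence ratio after choline addition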
CHT PAM – CHT positive allosteric modulators, primary screen, cell-based, membrane potential dye, choline EC20. High affinity choline transporter 1 (Homo sapiens), Q9GZV3. CHT-expressing cells; active compounds read high; LV-AA mutant CHT in HEK293 cells. B-score at 10 µM. 310,000 tested, 0.49% active. AID 488977, 2010;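 active = initial fluorescence not abnormally high and integrated response B-score, plate-corrected, over 3 SD above library mean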
SUMO Mot1 rescue – yeast Mot1-301 growth rescue at high temperature, primary screen, SUMOylation pathway inhibitor project, S. cerevisiae, ATP luminescence, 38.5C; growth rescue, % at 18.8 µM; 320,000 tested, 1% active; S. cerevisiae Mot1-301 growth rescue; percent above DMSO median, 100 means doubled;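 active = every valid replicate shows activation above 250% relative to neutral control wells; inactive = the rest, any valid replicate at or below 250%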;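 note: OY570 slx delta 5 strain wells were the positive control but not used for scaling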
MEKK2mut PB1 HTS – MEK5 binding signal on mutant MEKK2 PB1, primary screen, biochemical, multiplex bead flow cytometry, Alexa488-MEK5; AID 1530, 2009; percent response, % at 10 µM; Alexa488-MEK5 binding to MEKK2 mutant; 290,000 tested, 0.35% active; in the data active = percent response above about 24%, passing the limit was not always enough
MEKK3 PB1 HTS – modulators of MEKK3-MEK5 PB1 binding, primary screen, biochemical, wildtype MEKK3, multiplex bead flow cytometry, Alexa488-MEK5; Mitogen-activated protein kinase kinase kinase 3 (Homo sapiens), Q99759; bead-based flow cytometry, Alexa488-MEK5 binding to MEKK3; actives lie on both sides; 0 = blocked by unlabeled MEK5, 100 = vehicle; binding response (% of control), % at 10 µM; 290,000 tested, 1.4% active; AID 1529, 2009;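 active = binding response more than 3 SD above or below the average of its plate-row segment, actives on both sides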;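 note: Alexa488 bead fluorescence after subtracting the streptavidin-only scavenger bead signal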
Target sequence (Q99759 whole entry, looked up): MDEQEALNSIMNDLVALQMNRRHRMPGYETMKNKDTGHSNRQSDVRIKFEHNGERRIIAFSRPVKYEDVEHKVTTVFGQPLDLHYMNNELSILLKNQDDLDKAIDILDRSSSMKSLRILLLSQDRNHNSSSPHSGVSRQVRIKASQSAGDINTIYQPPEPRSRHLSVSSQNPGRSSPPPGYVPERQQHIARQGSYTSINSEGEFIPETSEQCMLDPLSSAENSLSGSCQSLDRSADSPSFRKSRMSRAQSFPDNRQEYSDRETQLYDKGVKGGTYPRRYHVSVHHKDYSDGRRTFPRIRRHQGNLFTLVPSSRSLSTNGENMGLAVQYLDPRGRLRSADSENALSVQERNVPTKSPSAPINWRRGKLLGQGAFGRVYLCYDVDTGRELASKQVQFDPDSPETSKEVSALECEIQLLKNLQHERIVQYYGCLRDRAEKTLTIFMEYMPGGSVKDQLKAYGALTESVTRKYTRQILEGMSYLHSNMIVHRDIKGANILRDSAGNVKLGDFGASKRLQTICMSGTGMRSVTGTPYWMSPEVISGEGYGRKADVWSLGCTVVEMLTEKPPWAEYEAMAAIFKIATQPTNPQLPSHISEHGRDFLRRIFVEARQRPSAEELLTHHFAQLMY
MEKK2wt PB1 HTS – modulators of MEK5 binding to wildtype MEKK2, primary screen, biochemical, multiplex bead flow cytometry, Alexa488-MEK5 | AID 1531, 2009 | 290,000 tested, 1.1% active | binding response (% of control), % at 10 µM | Alexa488-MEK5 binding to MEKK2 WT; actives lie on both sides | Mitogen-activated protein kinase kinase kinase 2 (Homo sapiens), Q9Y2U5; in the data active = binding response below about 67% or above about 130%
MEKK2wt confirm – modulators of MEK5 binding to wildtype MEKK2, confirmation, biochemical, single concentration, multiplex bead flow cytometry; shares compounds with MEKK3 PB1 HTS; Alexa488-MEK5 binding to MEKK2 WT; actives lie on both sides; binding response (% of control), % at 10 µM; 5,900 tested, 2.4% active; AID 1892, 2009; in the data active = binding response below about 16% or above about 210%; inactive = in between
MEKK2mut confirm – mutant MEKK2 PB1-MEK5 binding signal retest – biochemical, single concentration, multiplex bead flow cytometry, confirmation. Alexa488-MEK5 binding to MEKK2 mutant. percent response, % at 10 µM. shares compounds with MEKK3 PB1 HTS. 5,900 tested, 2% active; in the data active = percent response mostly above about 71%, no sharp cut-off; inactive = mostly below about 38%;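 note: higher means compound restores mutant binding toward wildtype level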
MEKK3-MEK5 inh – MEKK3 wild-type PB1 binding to MEK5, inhibitors, confirmation, biochemical, bead multiplex flow cytometry, single concentration, wildtype | shares compounds with MEKK3 PB1 HTS | Alexa488-MEK5 binding to MEKK3; active compounds read low | binding response (% of control), % at 10 µM | 5,900 tested, 1.8% active;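 active = binding response below 72% of control, or above a set upper limit, though filed actives all read lower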;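 note: 100% = DMSO only wells and 0% = binding blocked by excess unlabeled MEK5; lower values mean stronger disruption of MEK5 binding to MEKK3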
* hit, by the source's call; i = inactive; . = not tested or not shown; [ ] = dose if it differs, or a comment. The list is not random: actives were taken first. Their share in the collection is about 4.1%.

SMILES	CHT inh	CHT PAM	SUMO Mot1 rescue	MEKK2mut PB1 HTS	MEKK3 PB1 HTS	MEKK2wt PB1 HTS	MEKK2wt confirm	MEKK2mut confirm	MEKK3-MEK5 inh
O=S(=O)(NC1CCCCC1N1CCN(c2ccc(F)cc2)CC1)c1ccccc1 (centres undefined)	i	i	-3	-2	98	98	.	.	.
Cc1ccc(C(=O)NNc2cc(=O)n(C)c(=O)n2C)cc1C	i	i	-14	0	142*	105	102	-8	102
COc1ccccc1NC1=NCC(=O)N1Cc1ccccc1	i	i	133	47*	58	58	102	0	100
CCC(CO)[n+]1c(C)cc(/C=C2\Sc3ccccc3N2Cc2ccccc2)cc1C (centres undefined)	i	i	-17	-5	79	63*[inhibitor]	107	11	100
CCCCNC(=O)c1ccccc1NC(=O)CCC	i	i	148	0	119	109	.	.	.
Cc1ccccc1CN(C)CC(=O)Nc1c(C)cccc1C(C)C	i	i	-7	-24	72*[inhibitor]	71	107	4	104
COC(=O)c1ccc(/C=C/c2c(-c3ccsc3)oc3ccc(N4CCOCC4)cc23)cc1	i	i	-26	0	107	103	.	.	.
Cn1cc(CN2CCc3sccc3C2)c(-c2ccccc2F)n1	i	i	-8	14	104	112	.	.	.
CCN1/C(=C\c2ccc3cc(C)ccc3[n+]2CC)Sc2cc(C)c(C)cc21	.	.	.	15	44*[inhibitor]	29*	15*[inhibitor]	-29	61*
O=C(NCCN1CCCCCC1)c1ccc(N2CCCC2=O)cc1	i	i	2	9	101	145*	127	20	103
CCn1cc(/C=N/NS(=O)(=O)c2ccc(OC)cc2)c(C)n1	i	i	0	-12	99	96	.	.	.
CCn1cc(C(=O)O)c(=O)c2cc(Br)ccc21	i	i	-8	-1	97	97	.	.	.
O=C(CN1C2=NCCN2c2ccccc21)c1ccc(Br)s1	i	i	35	0	142*	105	99	0	95
COCCNc1ccc([N+](=O)[O-])cc1C(=O)Nc1cccc(C)n1	i	i	-1	1	102	100	.	.	.
COc1ccc(/C=N\NC(=O)CC(=O)Nc2cccc(Cl)c2)cc1OC	i	i	3	-10	73*[inhibitor]	77	103	4	103
CCCOC(=O)c1ccc(OCC(O)CN2CCN(C(=O)c3ccccc3)CC2)cc1 (centres undefined)	i	i	3	27*	109	115	101	1	105
Cc1ccc2nc(/C(C#N)=C\c3ccc(N4CCOCC4)o3)[nH]c2c1	i	i	48	26*	103	46*[inhibitor]	112	12	108
Cc1cc(C(=O)Nc2ccc(C#N)cc2)on1	i	i	-1	-49	4.0*[inhibitor]	8.0*[inhibitor]	95	-2	99
CCOCc1c(C(=O)OCC(=O)Nc2ccc(C)c(S(=O)(=O)N(C)C)c2)oc2ccccc12	i	i	11	0	135*	110	105	-2	103
Cn1cc(C(=O)c2cccc(Cl)c2)cc1/C=N\O	i	i	-5	-12	42*[inhibitor]	59	99	4	98
CCOC(=O)CSC1=NC(=O)CS1	i	i	416	3	102	102	.	.	.
CN1C(=O)c2ccc(C(=O)Nc3ccccc3O)cc2C1=O	i	i	24	9	100	107	.	.	.
COc1ccc(CCC(=O)Nc2ccc(-c3noc(-c4ccc(OC)c(OC)c4)n3)cc2)cc1	i	i	2	6	124*	123	111	3	106
COc1cc2c(cc1OC)C(COc1ccccc1OC)N(C(C)=O)CC2 (centres undefined)	i	i	187	0	104	102	.	.	.
Cc1nnc(N)s1	i	i	6	-37	73*[inhibitor]	82	101	0	101
SMILES	CHT inh	CHT PAM	SUMO Mot1 rescue	MEKK2mut PB1 HTS	MEKK3 PB1 HTS	MEKK2wt PB1 HTS	MEKK2wt confirm	MEKK2mut confirm	MEKK3-MEK5 inh
O=C(CC1C(=O)NCCN1CC1CCCCC1)NCc1ccc(F)cc1 (centres undefined)	i	i	-6	-2	99	113	.	.	.
COc1cc(Cn2c(=O)c3c(OC)c(C)cnc3n(C)c2=O)cc(OC)c1	i	i	19	-2	94	96	.	.	.
O=C(COc1cccc(NC(=O)c2cccs2)c1)c1ccc(F)cc1	i	i	-7	1	138*	105	104	2	105
COC(=O)CCC(=O)OC1(C)C(=O)C=C2C=C(C3CC3)N(C(CO)CO)C=C2C1=O (centres undefined)	i	i	0	3	124	151*	104	2	101
O=C(O)Cn1cc(/C=N/Nc2ccc([N+](=O)[O-])cn2)c2ccccc21	i	i	5	2	104	107	.	.	.
Cc1cccc(NC(=O)COC(=O)c2ccccc2SCC(=O)N2CCCC2)c1	i	i	8	5	102	109	.	.	.
COc1cc(C(CC(=O)N2CCN(c3ccccc3)CC2)c2c(OC)cc(OC)c3ccc(=O)oc23)cc(OC)c1OC (centres undefined)	i	i	9	3	106	88	.	.	.
Cc1cccc(N2CCN(Cc3nc(-c4ccc(F)cc4F)oc3C)CC2)n1	i	i	27	6	103	116	.	.	.
Cc1cc(C)nc(SCc2ccc3nonc3c2)n1	i	i	7	1	106	103	.	.	.
